Several values for one entry are separate records, joined by “and”; a condition that tells them apart may be missing. Identical values can stand only once. Inconclusive results are not listed. Where a structure was tested more than once in an assay, its records may differ in their call. Activity calls are given as the source filed them. The call rests on the fitted dose curve; in most records, active means well fitted curve in the direction sought with a large enough effect; inconclusive means small, poorly fitted or top-dose-only effect, or another doubt; inactive means no such curve, though single readings can be large; an effect the other way counts as inactive or inconclusive.
Legend:
[1] = target: Glutathione peroxidase 1 (Homo sapiens) (UniProt P07203); test: Primary qHTS Assay for Inhibitors of Recombinant Selenoprotein Glutathione Peroxidase 1 (GPX1) (AID 1845191); further: nearly all actives have a fitted effect of over 65% in size; further: potency means the concentration at half of the fitted maximal effect
Method in brief: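 Recombinant GPX1 (10 nM final) was preincubated with compound for 30 min at room temperature, then reacted with 1 mM GSH, 0.5 mM CHP, 0.5 mM NADPH and 100 nM glutathione reductase; NADPH fluorescence (340/450 nm) was read at 0 and 15 min.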

[2] = target: Phospholipid hydroperoxide glutathione peroxidase GPX4 (Homo sapiens) (UniProt P36969); test: Primary qHTS Assay for Inhibitors of Recombinant Selenoprotein Glutathione Peroxidase 4 (GPX4) (AID 1845192); further: nearly all actives have a fitted effect of over 65% in size; further: potency means the concentration at half of the fitted maximal effect
Method in brief: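 GR-coupled readout: 100 nM GR, 1 mM GSH, 0.5 mM NADPH; NADPH fluorescence (ex 340/em 450 nm) read at t=0 and after 15 min RT. GPX4 200 nM, preincubated 30 min with compound; substrate 0.5 mM CHP.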

[3] = target: Luciferin 4-monooxygenase (Photinus pyralis) (UniProt P08659); test: Primary firefly luciferase (FLuc) qHTS assay for identification of artifact compounds. (AID 1845220); further: nearly all actives have a fitted effect of over 60% in size; further: potency means the concentration at half of the fitted maximal effect
Method in brief: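 In this counter-screen for luciferase artifacts, test compounds met substrate (10 uM each luciferin and ATP) before 10 nM enzyme started the reaction. Light output was measured 5 min later.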

[4] = Primary fluorescence-based thiol-reactive (MSTI) qHTS assay for identification of artifact compounds. (AID 1845221); further: nearly all actives have a fitted effect of over 65% in size; further: potency means the concentration at half of the fitted maximal effect
Method in brief: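 Compounds were incubated 1 h at room temperature in the dark with the MSTI probe (4 uM) in PBS pH 7.4, 2% DMSO. Signals were normalized between Acetyl-MSTI and MSTI.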

[5] = test system: Nanoluciferase (engineered Oplophorus gracilirostris luciferase); test: Primary Nanoluciferase (NLuc) qHTS assay for identification of artifact compounds. (AID 1845222);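 further: NLuc secreted into diluted conditioned medium of S16 cells; series mostly up to about 54 µM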
Method in brief: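 Using secreted nanoluciferase in S16 culture medium (0.22 um filtered, 1:55 dilution), compounds were preincubated 15 min at RT. Signal was generated with Nano-Glo reagent (1:100) over 5 min.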

[6] = Primary redox qHTS assay for identification of artifact compounds. (AID 1845223)
Method in brief: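 Amplex Red (25 uM) and HRP (250 mU/mL) in HBSS, with compounds for 15 min, then 250 uM DTT for 30 min, room temperature, dark. Fluorescence 525/598 nm read; normalized to DMSO and 10 uM DA3003; Hill fit.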

[7] = Quantitative High-Throughput drug screen in 47 multiple myeloma cell lines against the NCATS MIPE library collection: FR4_PLB cell viability assay (AID 1918924; further: nearly all actives have a fitted effect of over 35% in size; further: potency means the concentration at half of the fitted maximal effect)
Method in brief: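 Viability readout: CellTiter-Glo luminescence following 5 min room-temperature incubation with reagent. Prior exposure: 48 h, 37C, humidified 5% CO2, 500 cells per well.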

[8] = Quantitative High-Throughput drug screen in 47 multiple myeloma cell lines against the NCATS MIPE library collection: AMO1_DSMZ cell viability assay (AID 1918927; further: nearly all actives have a fitted effect of over 30% in size; further: potency means the concentration at half of the fitted maximal effect)
Method in brief: (§1)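 CellTiter-Glo luminescence (ATP) after 48 h compound exposure, 37C/5% CO2; 500 cells/well; MIPE 4.0 approved/investigational drugs pinned in; DMSO = 100%, media only = 0% viability.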

[9] = Quantitative High-Throughput drug screen in 47 multiple myeloma cell lines against the NCATS MIPE library collection: Delta47_JCRB cell viability assay (AID 1918925; further: nearly all actives have a fitted effect of over 45% in size; further: potency means the concentration at half of the fitted maximal effect)
Method in brief: as §1

[10] = Quantitative High-Throughput drug screen in 47 multiple myeloma cell lines against the NCATS MIPE library collection: EJM_DSMZ cell viability assay (AID 1918926; further: nearly all actives have a fitted effect of over 30% in size; further: potency means the concentration at half of the fitted maximal effect)
Method in brief: as §1

Measured: Potency

Chain of Glutathione peroxidase 1 (Homo sapiens) (P07203 whole entry, looked up): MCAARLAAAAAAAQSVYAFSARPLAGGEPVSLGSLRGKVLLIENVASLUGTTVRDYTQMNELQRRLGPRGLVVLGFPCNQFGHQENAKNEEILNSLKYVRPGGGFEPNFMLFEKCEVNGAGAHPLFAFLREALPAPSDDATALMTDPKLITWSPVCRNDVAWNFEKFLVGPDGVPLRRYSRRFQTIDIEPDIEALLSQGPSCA
Chain of Phospholipid hydroperoxide glutathione peroxidase GPX4 (Homo sapiens) (P36969 whole entry, looked up): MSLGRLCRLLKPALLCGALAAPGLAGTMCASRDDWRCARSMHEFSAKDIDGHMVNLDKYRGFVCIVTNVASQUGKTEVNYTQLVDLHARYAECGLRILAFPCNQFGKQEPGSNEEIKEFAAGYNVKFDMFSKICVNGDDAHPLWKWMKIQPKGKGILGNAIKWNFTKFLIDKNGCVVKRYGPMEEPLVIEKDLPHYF

COc1ccc(-n2c(C)c([N+](=O)[O-])c3ccc(O)cc32)cc1
inactive: [1] | [2]

O=C1NC(=O)C(c2ccccc2)(c2ccccc2)N1
inactive: [1] | [2]

Cc1cccc(C)c1OCC(C)N (stereo unspecified)
inactive: [1] | [2]

Cc1ccc(/C=N/NC(=O)c2ccccc2Oc2ccccc2)o1
inactive: [1] | [2]

O=C(NCCN1CCOCC1)c1ccc(Cl)cc1
inactive: [1] | [2]

CCN(CC)C(=O)c1ccc(O)c(OC)c1
inactive: [1] | [2]

CN(C)Cc1cccc(N=C(c2ccccc2)c2c(O)[nH]c3cc(C(=O)N(C)C)ccc23)c1
inactive: [1] | [2]

COc1ncc(-c2ccc3nccc(-c4ccnnc4)c3c2)cc1NS(=O)(=O)c1ccc(F)cc1F
active: [7] 0.0132 µM | [8] 0.0469 µM
not listed: [9] | [10]
inactive: all other assays above

CC/C(=C(\c1ccccc1)c1ccc(OCCN(C)C)cc1)c1ccccc1
inactive: [1] | [2]

NCCS
inactive: [1] | [2]

CC(=O)O[C@]1(C(C)=O)CC[C@H]2[C@@H]3C=C(Cl)C4=CC(=O)[C@@H]5C[C@@H]5[C@]4(C)[C@H]3CC[C@@]21C
inactive: [1] | [2] | [3] | [4] | [5] | [6]

OC[C@@H](O)[C@H](O)[C@H](O)[C@@H](O)CO
inactive: [1] | [2]

COC1CCC(N(C(=O)C2CCC(C)CC2)c2cc(C3=CCCCC3)sc2C(=O)O)CC1 (stereo unspecified)
inactive: [1]

CNC1CCC(N(Cc2cccc(-c3ccncc3)c2)C(=O)c2sc3c(F)ccc(F)c3c2Cl)CC1 (stereo unspecified)
active: [7] 14.8 µM | [9] 16.6 µM | [8] 23.5 µM
not listed: [10]
inactive: all other assays above

CC(=O)c1ccc(S(=O)(=O)NC(=O)NC2CCCCC2)cc1
inactive: [1] | [2]

C=C1C(=O)[C@@]23C(CC[C@@H]1[C@H]2O)[C@@]12CO[C@]3(O)[C@@H](O)[C@@H]1C(C)(C)CC[C@@H]2O (stereo partly specified)
active: [7] 6.62 µM | [9] 3.72 µM | [10] 2.96 µM | [8] 1.48 µM
inactive: all other assays above

COCCOC(=O)C1=C(C)NC2=C(C(=O)CC(c3ccccc3OC)C2)C1c1cccc(O)c1 (stereo unspecified)
active: [7] 14.8 µM | [9] 1.05 µM | [8] 11.8 µM
not listed: [10]
inactive: all other assays above

c1cc(-c2sc(-c3ccncc3)c(-c3ccncc3)c2-c2ccncc2)ccn1
inactive: [1] | [2]

O=C(CCN1CCN(C(=O)OCc2cc(Cl)cc(Cl)c2)CC1)c1ccc2[nH]c(=O)oc2c1
active: [8] 1.18 µM
not listed: [9]
inactive: all other assays above

CCN1CCC[C@H]1CNC(=O)c1cc(S(N)(=O)=O)ccc1OC
inactive: [1] | [2] | [3] | [4] | [5] | [6]

CC(=O)CCCCn1c(=O)c2c(ncn2C)n(C)c1=O
inactive: [1] | [2] | [3] | [4] | [5] | [6]

CCCCC1C(=O)N(c2ccccc2)N(c2ccccc2)C1=O
inactive: [1] | [2]

CC(=O)OC1C(C)OC(Oc2c(-c3ccc(O)cc3)oc3cc(O)cc(O)c3c2=O)C(O)C1OC(C)=O (stereo unspecified)
inactive: [1] | [2]

CC(C)(C)c1cc(C(=O)O)c(NC(=O)Nc2ccc3[nH]ncc3c2)s1
active: [3] 16.9 µM | [4] 1.06 µM
not listed: [9]
inactive: all other assays above

C[N+](C)(C)CCCCCC[N+](C)(C)C
inactive: [1] | [2]

CO[C@H]1C[C@@H]2CC[C@@H](C)[C@@](O)(O2)C(=O)C(=O)N2CCCC[C@@H]2C(=O)O[C@H]([C@@H](C)C[C@@H]2CC[C@H](O)[C@H](OC)C2)CC(=O)[C@H](C)C=C(C)[C@@H](O)[C@@H](OC)C(=O)[C@H](C)C[C@H](C)C=CC=CC=C1C
inactive: [1] | [2]

COC(=O)[C@@H]1[C@H]2C[C@H]3c4[nH]c5ccccc5c4CCN3C[C@@H]2CC[C@@H]1O
inactive: [1] | [2] | [3] | [4] | [5] | [6]

O=C1NCC2(CCN(CCc3ccccc3)CC2)O1
inactive: [1] | [2]

O=C(O)Cc1cccc2ccccc12
inactive: [1] | [2]

CC(C)(C)c1ccc(C(O)CCCN2CCC(C(O)(c3ccccc3)c3ccccc3)CC2)cc1 (stereo unspecified)
inactive: [1] | [2]

COc1ccc2c(Oc3ccc(NC(=O)c4c(C)n(CC(C)(C)O)n(-c5ccccc5)c4=O)cc3F)ccnc2c1
active: [9] 23.5 µM
not listed: [7] | [8] | [10]
inactive: all other assays above

CC(=O)N[C@@H](CS)C(=O)O
inactive: [1] | [2]

CCN(CC)CCOC(=O)c1ccc(N)cc1
inactive: [1] | [2]

O=C(Nc1cccc(Br)c1)c1cccc(S(=O)(=O)N2CCCCCC2)c1
active: [9] 18.7 µM
not listed: [7] | [8] | [10]
inactive: all other assays above

CC1=C(/C=C/C(C)=C/C=C/C(C)=C/C(=O)Nc2ccc(O)cc2)C(C)(C)CCC1
inactive: [1] | [2]

CC(C)(C)Cn1c(N)nc2ccc(-c3[nH]c(C(C)(C)C)nc3-c3ccc(F)cc3)nc21
active: [1] 16.1 µM | [4] 1.89 µM
inactive: [3] | [5] | [6]
inactive and 9.04 µM (active): [2]

COc1ccccc1N1CCN(CCCNc2cc(=O)n(C)c(=O)n2C)CC1
inactive: [1] | [2] | [3] | [4] | [6]

O=C(O)CCc1nc(-c2ccccc2)c(-c2ccccc2)o1
inactive: [1] | [2] | [3] | [4] | [6]

CS(=O)(=O)N(Cc1ccco1)CC(O)Cn1c2ccccc2c2ccccc21 (stereo unspecified)
inactive: [1] | [2] | [3] | [4] | [6] | [7]

CCN(CC)CCNC(=O)c1ccc(N)cc1
inactive: [1] | [2] | [3] | [4] | [6]

CN(C[C@@H]1COCCO1)S(=O)(=O)Nc1ccc2ccc3ncc(-c4cnn(C)c4)cc3c(=O)c2c1
active: [7] 13.2 µM | [10] 2.96 µM
inactive: [1] | [2] | [3] | [4] | [6]

CC(C)C(=O)Nc1ncc(-c2cc(C(F)F)nn2-c2c(Cl)cccc2Cl)s1
active: [9] 26.4 µM | [8] 8.33 µM
not listed: [7] | [10]
inactive: all other assays above

CCCNC(=O)NS(=O)(=O)c1ccc(Cl)cc1
inactive: [1] | [2] | [3] | [4] | [6]

O=c1[nH]cnc2c1ncn2[C@H]1CC[C@@H](CO)O1
not listed: [5] | [7] | [9]
inactive: all other assays above

COCCOc1nc(-c2ccc(Cl)c(Cl)c2)n(-c2ccc(NC(=O)CCl)cc2)n1
active: [9] 9.35 µM | [8] 16.6 µM
inactive: [1] | [2] | [3] | [4] | [6]

Cc1ccccc1C(C(=O)NC1CCCCC1)N(C(=O)Cn1ccnc1C)c1cccc(F)c1 (stereo unspecified)
active: [9] 11.8 µM
not listed: [7] | [8] | [10]
inactive: all other assays above

Cn1c(N2CCCCS2(=O)=O)nc(C(=O)NCc2ccc(F)cc2)c(O)c1=O
active: [4] 1.34 µM
not listed: [5] | [7] | [8]
inactive: all other assays above

O=C(NCc1ccccc1)c1csc(Nc2ccncn2)n1
active: [9] 14.8 µM | [10] 18.7 µM | [8] 9.35 µM
not listed: [5] | [7]
inactive: all other assays above

COc1cc2ncnc(Nc3ccc(F)c(Cl)c3)c2cc1OCCCN1CCOCC1
active: [9] 5.4 µM | [10] 6.05 µM | [8] 4.81 µM
not listed: [5] | [7]
inactive: all other assays above

CC1CCC(C(=O)N(c2cc(C#CC(C)(C)C)sc2C(=O)O)C2CCC(O)CC2)CC1 (stereo unspecified)
active: [2] 9.04 µM | [9] 23.5 µM
inactive: [1] | [3] | [4] | [8]

Cc1nc(N)sc1-c1ccnc(Nc2ccc(N3CCOCC3)cc2)n1
inactive: [1] | [2] | [6]
active: [3] 5.36 µM | [4] 1.5 µM | [9] 10.5 µM | [10] 18.7 µM | [8] 2.64 µM

CC(C)C(=O)Oc1ccc(CO)cc1[C@H](CCN(C(C)C)C(C)C)c1ccccc1
not listed: [7] | [9]
inactive: all other assays above

COc1ccc2c(Oc3ccc(NC(=O)c4c(C)n(CC(C)(C)O)n(-c5ccccc5)c4=O)nc3)ccnc2c1
active: [7] 20.9 µM
inactive: [1] | [2] | [3] | [4]

NC(=O)c1cnc(-c2ccc(C3(N)CCC3)cc2)c(-c2ccccc2)c1
active: [9] 6.62 µM | [10] 1.66 µM
not listed: [5] | [8]
inactive: all other assays above

CCOc1ccc(Nc2nc(-c3c(C)nc4ccccn34)cs2)cc1
inactive: [1] | [2] | [3] | [5] | [6]
active: [4] 2.67 µM | [8] 0.001 µM

CC(=O)N(C)C1(c2ccccc2)CCN(CCC[C@]2(c3ccc(Cl)c(Cl)c3)CCCN(C(=O)c3ccccc3)C2)CC1
active: [9] 10.5 µM | [10] 20.9 µM | [8] 10.5 µM
not listed: [5] | [7]
inactive: all other assays above

CC1(C)CCC(CN2CCN(c3ccc(C(=O)NS(=O)(=O)c4ccc(NCC5CCOCC5)c([N+](=O)[O-])c4)c(Oc4cnc5[nH]ccc5c4)c3)CC2)=C(c2ccc(Cl)cc2)C1
inactive and 3.16 µM (active): [2]
inactive and 6.4 µM (active): [1]
active: [7] 20.9 µM | [10] 20.9 µM | [8] 9.35 µM
inactive: [3] | [4] | [6]

Source: PubChem BioAssay (NCATS)
